# Reference: PubChem BioAssay AID1259312 (Keith Lab, Institute of Cancer Science, University of …, 2017)
# In all, about 4,500 compounds went through this assay and about 200 (4.4%) were called active. The sample holds actives, similar compounds and a random draw of the others, so the mix is not that of the screen. Unmarked numbers belong to inactive results.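 Rule for the calls: active = cell survival measured by absorbance rises more than 2.5-fold over infected cells without compound; inactive = the rest.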
# Assay: survival after telomere uncapping, modulators, primary screen, cell-based (AID 1259312);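 note: virus expresses mutant telomerase RNA that uncaps telomeres and kills cells; compound added 2 days after infection so exposure lasts 3 days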
# Settings: HCT116 + Ad-hTR-mut, MTT, 5 d; at 10 µM, hits give high values
row,SMILES,fold change
1,O=C1C=CC(=O)N1c1cc(Cl)cc(Cl)c1,-1.38
2,CCN(C(=O)Cc1cccs1)C1CCCCC1,-1.09
3,c1ccc(-c2ccc3ccccc3n2)nc1,-1.13
4,NCCCNc1ccc(Cl)cc1[N+](=O)[O-],-1.5
5,N#Cc1c(C(F)(F)F)cc(-c2ccccc2)[nH]c1=S,-1.58
6,O=S(=O)(NCc1cccnc1)c1cccs1,-1.29
7,Nc1ccc(N2CCCC2)c(C(F)(F)F)c1,1.69
8,CN(C)c1ccc(NC(=O)c2sc(=S)[nH]c2N)cc1,-1.46
9,O=C(C(=O)N1CCc2ccccc21)N1CCc2ccccc21,-1.35
10,c1csc(CNc2ccc(NCc3cccs3)cc2)c1,1.24
11,Nc1cc2[nH]c(=O)[nH]c2cc1N,-1.33
12,CC(=O)OC[C@H]1O[C@@H](n2cc(C)c(=O)[nH]c2=O)C[C@@H]1OC(C)=O,-1.48
13,CCOC(=O)C1CCN(C(C)=O)CC1,3.8 (active)
14,CCCCc1ccc(-c2csc(N)c2C#N)cc1,-1.78
15,C=CCNC(=O)c1nn(C)c(=O)c2ccccc12,-1.08
16,O=C(C1=C(O)C(=O)N(CCN2CCOCC2)C1c1ccco1)c1ccco1 (configuration not stated),-1.73
17,ClCCOc1nc(OCCCl)nc(OCCCl)n1,2.12
18,N#CC(C#N)C(c1ccsc1)c1c(-c2ccccc2)[nH][nH]c1=O (configuration not stated),3.37 (active)
19,O=[N+]([O-])c1cc(Cl)c2cccnc2c1O,2
20,Clc1cccc(N=Cc2cc3ccccc3nc2Cl)c1Cl,3.42 (active)
21,Cc1sc(NC(=O)Cn2nc(C(F)(F)F)cc2C)c(C(N)=O)c1C,-1.23
22,Cc1cc2c(c(=O)o1)C(c1ccncc1)C(C#N)=C(N)O2 (configuration not stated),3.96 (active)
23,OC(c1nc2ccccc2[nH]1)C(O)c1nc2ccccc2[nH]1 (configuration not stated),3.31 (active)
24,c1ccc(-c2nonc2N=Nc2nonc2-c2ccccc2)cc1,-1.26
25,Cc1ccc(-c2c(C#N)c(N)nc3c2CCCCC3)s1,-2.73
26,c1ccc2c(c1)nnn2CN1CCN(c2ccc3c(c2)OCO3)CC1,-1.48

row,SMILES,fold change
1,O=[N+]([O-])c1ccc(-n2nnc3ccccc32)c([N+](=O)[O-])c1,-1.31
2,Nc1cc(Cl)ccc1N1CCOCC1,1.23
3,O=[N+]([O-])c1ccc(Cl)cc1N1CCOCC1,1.51
4,CC(C)(C)Sc1c(Br)cccc1Br,-2.29
5,CC1(C)CCC[C@@]2(C)C1CCC1(C)OC(=O)CC12 (some centres not stated),-3.56
6,Cc1sc2c(c1C)C(=O)NC(/C=C/c1ccc3c(c1)OCO3)N2 (configuration not stated),-1.11
7,COC(=O)C1=c2s/c(=C/c3ccncc3)c(=O)n2C(c2ccncc2)C(C#N)=C1N (configuration not stated),1.32
8,CCOC(=O)/C(C#N)=C(\C#N)C(=O)OCC,1.04
9,CCOC(=O)C1CCN(C(=O)N2CCOCC2)CC1,-1.12
10,O=S(=O)(c1ccc(Cl)cc1)N1CCc2ccccc21,4.39 (active)
11,N#Cc1cnn2cc(-c3[nH]ncc3[N+](=O)[O-])cnc12,3.75 (active)
12,c1ccc(OCC2CCNCC2)nc1,2.98 (active)
13,CCc1sc(C(C2C(=O)CC(C)(C)CC2=O)C2C(=O)CC(C)(C)CC2=O)cc1Br,-6.02
14,Cc1cc(C)nc(Nc2ccc(N3CCOCC3)cc2)n1,-1.54
15,O=S(=O)(NCc1ccc2c(c1)OCO2)c1ccc2ccccc2c1,-1.07
16,Cn1nnnc1SCC(=O)Nc1ccc(F)c(Cl)c1,-2.05
17,CCCSc1nnc(-c2ccc(Cl)cc2Cl)o1,2.03
18,O=C1/C(=C/c2ccc3c(c2)OCO3)CCc2ccccc21,-2.22
19,Brc1ccc(C(Br)C(Br)c2ccccc2Br)cc1 (configuration not stated),-2.96
20,NNC(=O)c1cccc(C(=O)NN)n1,2.7 (active)
21,O=[N+]([O-])c1ccc(N2CCOCC2)cc1,1.1
22,CCCN1CC=C2C(C#N)=C(N)C(C#N)(C#N)[C@H](c3ccsc3)[C@H]2C1,2.9 (active)
23,Nc1ccc(N2CCOCC2)c(Br)c1,-1.07
24,[O-][n+]1onc(N=Nc2no[n+]([O-])c2-c2ccccc2)c1-c1ccccc1,2.99 (active)
25,O=[N+]([O-])c1ccccc1Nc1ccccc1,1.12
26,C/C(=N/Nc1ccc([N+](=O)[O-])cc1)c1ccc(/C(CCl)=N/Nc2ccc([N+](=O)[O-])cc2)s1,-1.04
